In PubChem BioAssay AID1159580 (chemical genetic matrix, 2015):
Several values for one entry are separate records, joined by “and”; a condition that tells them apart may be missing. Identical values can stand only once. In all, about 5,500 compounds went through this assay and about 2,000 (36%) were called active. Inconclusive results (about 18%) are left out. Rule as the data show it: active = normalized growth mostly below about 0.91 (no sharp cut-off); inconclusive = no clear call, values can overlap the other calls; inactive = mostly above about 0.92. Some of the results follow.

Assay: chemical genetic growth profiling, strain panel (AID 1159580);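 also: tested at 20 µM; growth read once vehicle control cultures reached saturation at 30 °C; 1 = growth at the plate median or of vehicle wells; lower values mean less growth of the strain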
Conditions: growth OD

Measured: normalized growth

NC(=O)c1cnccn1
inactive: S. cerevisiae deletion strains, locus YJR075W, strain HOC1, active compounds read low 1.03 | S. cerevisiae deletion strains, locus YKL009W, strain mrt4, active compounds read low 1.02 | S. cerevisiae deletion strains, locus YKL068W, active compounds read low 1 | S. cerevisiae deletion strains, locus YKL085W, strain MDH1 (second series), active compounds read low 1.01 | S. cerevisiae deletion strains, locus YKL085W, strain MDH1, active compounds read low 1.01 | S. cerevisiae deletion strains, locus YKL160W, strain elf1, active compounds read low 0.967 | S. cerevisiae deletion strains, locus YKL190W, strain CNB1, active compounds read low 1.01 | S. cerevisiae deletion strains, locus YKR001C, strain vps1, active compounds read low 0.999 | S. cerevisiae deletion strains, locus YKR026C, strain gcn3, active compounds read low 0.992 | S. cerevisiae deletion strains, locus YKR091W, strain srl3, active compounds read low 0.99 | S. cerevisiae deletion strains, locus YLL001W, strain dnm1, active compounds read low 0.955 | S. cerevisiae deletion strains, locus YLL026W, active compounds read low 0.979 | S. cerevisiae deletion strains, locus YLL041C, strain sdh2, active compounds read low 0.993 | S. cerevisiae deletion strains, locus YLR027C, strain aat2, active compounds read low 0.976 | S. cerevisiae deletion strains, locus YLR039C, strain RIC1, active compounds read low 1.05 | S. cerevisiae deletion strains, locus YLR058C, strain SHM2, active compounds read low 1 | S. cerevisiae deletion strains, locus YLR102C, strain apc9, active compounds read low 0.999 | S. cerevisiae deletion strains, locus YLR113W, strain HOG1, active compounds read low 0.99 | S. cerevisiae deletion strains, locus YLR221C, strain rsa3, active compounds read low 1.01 | S. cerevisiae deletion strains, locus YLR258W, strain gsy2, active compounds read low 1.01 | S. cerevisiae deletion strains, locus YLR262C, strain YPT6 (second series), active compounds read low 0.965 | S. cerevisiae deletion strains, locus YLR262C, strain YPT6, active compounds read low 0.979 | S. cerevisiae deletion strains, locus YLR268W, strain sec22, active compounds read low 1.05 | S. cerevisiae deletion strains, locus YLR320W, strain mms22, active compounds read low 0.981 | S. cerevisiae deletion strains, locus YLR330W, strain CHS5, active compounds read low 1.01 | S. cerevisiae deletion strains, locus YLR342W, strain FKS1 (second series), active compounds read low 1.02 | S. cerevisiae deletion strains, locus YLR342W, strain FKS1, active compounds read low 0.968 | S. cerevisiae deletion strains, locus YLR357W, strain rsc2, active compounds read low 0.967 | S. cerevisiae deletion strains, locus YLR370C, strain arc18, active compounds read low 0.999 | S. cerevisiae deletion strains, locus YLR371W, strain rom2, active compounds read low 1.01 | S. cerevisiae deletion strains, locus YLR384C, strain iki3, active compounds read low 0.977 | S. cerevisiae deletion strains, locus YLR418C, strain cdc73, active compounds read low 1 | S. cerevisiae deletion strains, locus YML016C, strain PPZ1, active compounds read low 1 | S. cerevisiae deletion strains, locus YML032C, strain rad52, active compounds read low 1.02 | S. cerevisiae deletion strains, locus YML120C, strain ndi1, active compounds read low 0.98 | S. cerevisiae deletion strains, locus YML124C, strain tub3, active compounds read low 0.998 | S. cerevisiae deletion strains, locus YMR058W, strain fet3, active compounds read low 0.98 | S. cerevisiae deletion strains, locus YMR078C, strain ctf18, active compounds read low 1 | S. cerevisiae deletion strains, locus YMR125W, strain sto1, active compounds read low 0.999 | S. cerevisiae deletion strains, locus YMR129W, active compounds read low 0.993 | S. cerevisiae deletion strains, locus YMR205C, strain PFK2, active compounds read low 0.998 | S. cerevisiae deletion strains, locus YMR223W, strain ubp8, active compounds read low 0.985 | S. cerevisiae deletion strains, locus YMR231W, strain pep5, active compounds read low 0.982 | S. cerevisiae deletion strains, locus YMR307W, strain GAS1, active compounds read low 1.01 | S. cerevisiae deletion strains, locus YNL067W, strain RPL9B, active compounds read low 1 | S. cerevisiae deletion strains, locus YNL071W, strain lat1, active compounds read low 1.01 | S. cerevisiae deletion strains, locus YNL128W, strain TEP1, active compounds read low 1.02 | S. cerevisiae deletion strains, locus YNL153C, strain GIM3, active compounds read low 1 | S. cerevisiae deletion strains, locus YNL175C, strain NOP13, active compounds read low 1 | S. cerevisiae deletion strains, locus YNL183C, strain NPR1, active compounds read low 0.998 | S. cerevisiae deletion strains, locus YNL197C, strain WHI3, active compounds read low 0.995 | S. cerevisiae deletion strains, locus YNL209W, strain ssb2, active compounds read low 1 | S. cerevisiae deletion strains, locus YNL224C, strain SQS1, active compounds read low 0.991 | S. cerevisiae deletion strains, locus YNL233W, strain BNI4, active compounds read low 1.01 | S. cerevisiae deletion strains, locus YNL248C, strain rpa49, active compounds read low 1.01 | S. cerevisiae deletion strains, locus YNL250W, strain rad50, active compounds read low 0.998 | S. cerevisiae deletion strains, locus YNL271C, strain bni1, active compounds read low 1 | S. cerevisiae deletion strains, locus YNL298W, strain CLA4, active compounds read low 0.997 | S. cerevisiae deletion strains, locus YNL307C, strain MCK1, active compounds read low 1.01 | S. cerevisiae deletion strains, locus YNL322C, strain KRE1 (second series), active compounds read low 0.984 | S. cerevisiae deletion strains, locus YNR049C, strain mso1, active compounds read low 0.998 | S. cerevisiae deletion strains, locus YNR052C, strain pop2, active compounds read low 0.99 | S. cerevisiae deletion strains, locus YOL006C, strain TOP1, active compounds read low 0.999 | S. cerevisiae deletion strains, locus YOL012C, strain htz1 1.57 | S. cerevisiae deletion strains, locus YOL147C, strain pex11, active compounds read low 1 | S. cerevisiae deletion strains, locus YOR001W, strain rrp6, active compounds read low 0.983 | S. cerevisiae deletion strains, locus YOR061W, strain CKA2, active compounds read low 1 | S. cerevisiae deletion strains, locus YOR069W, strain VPS5, active compounds read low 1.01 | S. cerevisiae deletion strains, locus YOR070C, strain gyp1, active compounds read low 1 | S. cerevisiae deletion strains, locus YOR080W, strain dia2, active compounds read low 0.978 | S. cerevisiae deletion strains, locus YOR083W, strain WHI5 (second series), active compounds read low 1.02 | S. cerevisiae deletion strains, locus YOR083W, strain WHI5, active compounds read low 0.955 | S. cerevisiae deletion strains, locus YOR106W, strain vam3, active compounds read low 0.992 | S. cerevisiae deletion strains, locus YOR136W, strain idh2, active compounds read low 0.988 | S. cerevisiae deletion strains, locus YOR144C, strain elg1, active compounds read low 1 | S. cerevisiae deletion strains, locus YOR184W, strain ser1, active compounds read low 1 | S. cerevisiae deletion strains, locus YOR231W, strain MKK1, active compounds read low 1 | S. cerevisiae deletion strains, locus YOR265W, strain rbl2, active compounds read low 0.985 | S. cerevisiae deletion strains, locus YOR270C, strain vph1, active compounds read low 1.02 | S. cerevisiae deletion strains, locus YOR290C, strain snf2, active compounds read low 1.02 | S. cerevisiae deletion strains, locus YOR316C, strain cot1, active compounds read low 1.01 | S. cerevisiae deletion strains, locus YPL051W, strain arl3, active compounds read low 0.993 | S. cerevisiae deletion strains, locus YPL055C, strain LGE1, active compounds read low 0.976 and 0.968 | S. cerevisiae deletion strains, locus YPL078C, strain atp4, active compounds read low 0.957 | S. cerevisiae deletion strains, locus YPL106C, strain sse1, active compounds read low 0.97 | S. cerevisiae deletion strains, locus YPL240C, strain hsp82, active compounds read low 0.979 | S. cerevisiae deletion strains, locus YPL241C, strain CIN2, active compounds read low 1.01 | S. cerevisiae deletion strains, locus YPL256C, strain CLN2, active compounds read low 1.02 | S. cerevisiae deletion strains, locus YPR119W, strain clb2, active compounds read low 1.01 | S. cerevisiae deletion strains, locus YPR141C, strain kar3, active compounds read low 0.993 | S. cerevisiae deletion strains, locus YPR163C, strain tif3, active compounds read low 1.01 | S. cerevisiae deletion strains, locus YPR167C, strain met16, active compounds read low 1.01 | S. cerevisiae deletion strains, strain wtn01, active compounds read low 1 | S. cerevisiae strains, strain wild type, active compounds read low 1.01
